aSyn UTR inh: MLPCN primary screen, SNCA 5' untranslated region. alpha-synuclein 5'UTR reporter, inhibitor activity. inhibition, % (tested at 7.5 µM). 300,000 compounds, 0.82% hits; in the data active = inhibition above about 60%;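 also: H4 neuroglioblastoma cells stably carrying SNCA 5'UTR luciferase fusion; 0% = DMSO wells and 100% = positive control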
Jurkat NFkB inh: inhibitors of induced NF-kB luciferase reporter, primary screen, TCR NF-kB activation inhibitor project, cell-based, luminescence, uHTS; inhibition, % at 4 µM; AID 435003, 2010; Jurkat, PMA/ionomycin-induced NF-kB luciferase reporter; 330,000 compounds, 0.53% hits; in the data active = inhibition above about 50%
Gli-Sufu block: Gli-Sufu pathway antagonists, primary screen, luciferase luminescence, Sufu-KO-LIGHT cells, uHTS; Sufu-KO-LIGHT fibroblasts, Gli luciferase reporter luminescence; inhibition, % at 5 µM; 340,000 compounds, 0.74% hits; AID 588413, 2011;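 active = inhibition above about 55%, limit read from the data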;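 also: 0% = DMSO-treated cells and 100% = wells with medium but no cells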
Mdm2 MdmX PPI: inhibitors of human Mdm2-MdmX association, primary screen, cell-based, luminescence, split luciferase, SaOS-2, uHTS; Protein Mdm4 (Homo sapiens) + E3 ubiquitin-protein ligase Mdm2 (Homo sapiens), …; SaOS-2 split-luciferase Mdm2/MdmX complementation; inhibition, % at 8 µM; 330,000 compounds, 3% hits; AID 485346, 2010;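 active = inhibition of at least 50% at 8 µM in the primary screen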
Target sequence (O15151 whole entry, looked up): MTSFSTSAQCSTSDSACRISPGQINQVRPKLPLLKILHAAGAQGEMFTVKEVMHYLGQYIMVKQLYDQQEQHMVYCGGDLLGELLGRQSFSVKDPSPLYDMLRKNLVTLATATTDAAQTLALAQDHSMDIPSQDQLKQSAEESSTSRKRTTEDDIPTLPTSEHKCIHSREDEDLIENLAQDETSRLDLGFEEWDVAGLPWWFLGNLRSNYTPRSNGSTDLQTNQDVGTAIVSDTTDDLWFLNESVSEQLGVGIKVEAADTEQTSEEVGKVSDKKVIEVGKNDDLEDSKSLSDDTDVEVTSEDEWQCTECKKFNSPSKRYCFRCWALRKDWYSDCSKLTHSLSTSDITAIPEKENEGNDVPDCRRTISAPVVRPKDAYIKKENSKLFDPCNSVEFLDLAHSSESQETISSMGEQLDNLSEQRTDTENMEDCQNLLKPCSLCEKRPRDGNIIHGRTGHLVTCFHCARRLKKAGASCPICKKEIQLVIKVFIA
Target sequence (Q00987 whole entry, looked up): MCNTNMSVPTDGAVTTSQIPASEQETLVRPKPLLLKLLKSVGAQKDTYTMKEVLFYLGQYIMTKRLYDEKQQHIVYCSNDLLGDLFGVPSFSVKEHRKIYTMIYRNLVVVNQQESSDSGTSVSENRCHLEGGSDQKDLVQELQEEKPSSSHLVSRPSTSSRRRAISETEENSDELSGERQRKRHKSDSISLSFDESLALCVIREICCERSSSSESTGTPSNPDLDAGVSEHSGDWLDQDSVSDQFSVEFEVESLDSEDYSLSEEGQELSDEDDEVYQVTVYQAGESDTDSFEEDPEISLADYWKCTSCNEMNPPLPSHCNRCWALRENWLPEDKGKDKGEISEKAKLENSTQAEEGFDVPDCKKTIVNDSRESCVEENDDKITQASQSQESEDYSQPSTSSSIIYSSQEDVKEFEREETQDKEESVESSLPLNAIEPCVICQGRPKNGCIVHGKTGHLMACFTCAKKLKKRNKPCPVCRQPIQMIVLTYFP
CSC inhib: cancer stem cell viability inhibitors, primary screen, luminescence; cancer stem cell-like cells viability; inhibition, % at 7.5 µM; 300,000 compounds, 1.1% hits; AID 2717, 2010; in the data active = inhibition above about 75%; tested in HMLE shEcad cells
697 NFkB inh: inhibitors of PMA/ionomycin-induced NF-kB reporter, 697 cells, primary screen, B-cell NF-kB inhibitor project, cell-based, luminescence, uHTS; 697 B-cell NF-kB luciferase reporter, 16 h; AID 435022, 2010; inhibition, % at 4 µM; 330,000 compounds, 0.33% hits; in the data active = inhibition above about 35%
Mdm2 MdmX conf: Mdm2-MdmX complex disruptors, retested hits, confirmation, luminescence, single concentration; Mdm2-MdmX binding, luminescent assay; inhibition, % at 8 µM; 10,000 compounds, 55% hits; shares compounds with Mdm2 MdmX PPI; in the data active = inhibition above about 40%
FLuc counter: full-length luciferase signal inhibition, confirmation, counter-screen for Mdm2/MdmX interaction inhibitor project, cell-based, single concentration, SaOS-2; shares compounds with Mdm2 MdmX PPI; SaOS-2 full-length luciferase counterscreen, luminescence; inhibition, % at 8 µM; 6,200 compounds, 77% hits; AID 504607, 2011;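 active = mean inhibition at 8 µM reaching about 37%, which flags the compound as non-specific, limit read from the data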;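 also: p53-null SaOS-2 cells with luciferase driven by a doxycycline-inducible promoter; compound on cells about two nights before reading with doxycycline added after day one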
The depositor's hits bear a star; ? = inconclusive; · = not tested or not shown. A selection: hits, their analogues and other compounds. The true share with any hit is near 4.5%.

SMILES	aSyn UTR inh	Jurkat NFkB inh	Gli-Sufu block	Mdm2 MdmX PPI	CSC inhib	697 NFkB inh	Mdm2 MdmX conf	FLuc counter
CCc1nc(Nc2ccncc2)c2oc3ccccc3c2n1	-27	8	22	63*	8	-36	79*	32
COc1ccc(CCNC(=O)c2ccccc2NC(=O)CN2CCN(c3ccccc3O)CC2)cc1	·	11	19	54*	·	0	45*	97*
Cc1cccc2sc(NNC(=O)c3ccc(S(=O)(=O)N4CCc5ccccc5C4)cc3)nc12	67*	3	-4	83*	103*	-5	82*	76*
N/C(=N\OC(=O)C12CC3CC(CC(C3)C1)C2)c1ccncc1	-29	14	-5	84*	22	-28	14	·
COc1ccc(-c2oc3ccc(-c4ccc5c(c4)OCO5)cc3c2-c2ccc(OC)nc2)cc1	0	1	5	17	35	23	·	·
O=C(C1CC12CCCC2)N1CCC(CO)(Cc2ccccc2Cl)CC1 (centres undefined)	21	-15	-3	14	-9	-18	·	·
Cn1nnnc1Sc1ncnc2scc(-c3cccc(F)c3)c12	·	-13	28	98*	-2	-51	99*	53*
O=C1N[C@@H](Cc2ccccc2)COC(=O)[C@@H](Cc2ccc(F)cc2)CC/C=C/C[C@H]1CC(=O)N(CCO)Cc1ccccc1	·	-1	-9	52*	-4	5	16	·
CCOc1cc(CNCCO)cc(Br)c1OCc1ccc(Cl)cc1Cl	4	28	-22	100*	148*	8	50*	26
COc1cc(-c2nc(C(=O)NC3CCN(Cc4ccccc4)CC3)cc3c2[nH]c2ccccc23)cc(OC)c1OC	-17	-18	7	79*	-7	0	56*	50*
CCc1cccc(NS(=O)(=O)c2c(C)nc3sc(CC)nn3c2=O)c1	·	0	10	53*	6	-10	2	·
CCc1ccc(-c2nc(CN3CCC(C(=O)NCCN(CC)c4ccccc4)CC3)c(C)o2)cc1	32	7	-29	78*	16	-13	80*	59*
CCNC(=O)c1ccccc1CCc1ccccc1	0	-17	18	-16	1	4	·	·
COc1cccc(C(=O)NNC2=C(C(=O)C(F)(F)F)CCC2)c1	-23	0	-9	23	24	16	·	·
CCN(CC)CC(=O)Nc1ccc(-c2nc3cc(NC(=O)CN(CC)CC)ccc3o2)cc1	-32	-55	-20	55*	8	-21	41*	74*
CCN(CC(=O)Nc1ccc(NC(C)=O)cc1)C(=O)CN1C(=O)NC(C)(c2ccc3ccccc3c2)C1=O (centres undefined)	·	·	-6	·	·	·	·	·
O=[N+]([O-])c1cc(C(F)(F)F)cc([N+](=O)[O-])c1NCCNC(=S)Nc1ccc(Cl)c(Cl)c1	18	7	1	90*	107*	-12	46*	55*
Cc1cccc(-n2c(C)cc(/C=C3\C(=N)N4N=C(CC(C)C)SC4=NC3=O)c2C)c1	-3	15	-4	25	-4	-7	·	·
COc1ccc(NC(=O)/C(C#N)=C\C=C\c2ccco2)cc1	-46	34	2	51*	?	-15	53*	58*
O=C(N/N=C/c1cccc([N+](=O)[O-])c1)c1cc(-c2ccc3c4c(cccc24)CC3)n[nH]1	-23	-24	-2	4	24	-44	·	·
Fc1ccc(-c2ccnc(=S)[nH]2)cc1	7	-7	2	-6	13	-24	·	·

High-throughput results (PubChem BioAssay)
